Reference: PubChem BioAssay (EPA / NIEHS)
Calls of active or inactive are those of the source. How the source made its calls: active means hit-call score of the fitted dose curve at least 0.9, where 1 is the maximum; inactive means score below 0.9.

Tests used:
Conditions in all cases: mRNA level, 48 h; actives raise or lower the signal
[1] = read-out: Cytochrome P450 4A22 (Homo sapiens) (UniProt Q5TCH4); test: LTEA_HepaRG_CYP4A22: Life Technologies and Expression Analysis (LTEA) Assay for Cytochrome P450 4A22 (CYP4A22) using HepaRG (AID 2283495)
How it was run: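 Gene expression measured by qRT-PCR against three housekeeping genes (ACTB, GAPDH, POLR2A), with gain or loss fitted relative to 0.5% DMSO vehicle. HepaRG cultures received 48 h chemical treatment, top concentration 100 uM, half-log steps, duplicate wells.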

[2] = read-out: Cytochrome P450 7A1 (Homo sapiens) (UniProt P22680); test: LTEA_HepaRG_CYP7A1: Life Technologies and Expression Analysis (LTEA) Assay for Cytochrome P450 7A1 (CYP7A1) using HepaRG (AID 2283496)
How it was run: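 Using 0.5% DMSO as vehicle and baseline, chemicals were tested in duplicate over an 8-point range from 100 uM on HepaRG cells for 48 h; qRT-PCR signals were normalised to ACTB, GAPDH and POLR2A.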

[3] = read-out: Glutathione S-Transferase (GSTA2), GSTA2 (gene 2939); test: LTEA_HepaRG_GSTA2: Life Technologies and Expression Analysis (LTEA) Assay for Glutathione S-Transferase (GSTA2) using HepaRG (AID 2283497)
How it was run: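 qRT-PCR readout of GSTA2 transcript, normalized to three housekeeping genes, fitted bidirectionally against 0.5% DMSO baseline. Differentiated HepaRG cells received compound for 48 h at 8 concentrations (top 100 uM, half-log steps).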

[4] = read-out: Glutamate-cysteine ligase catalytic (GCLC), GCLC (gene 2729); test: LTEA_HepaRG_GCLC: Life Technologies and Expression Analysis (LTEA) Assay for Glutamate-cysteine ligase catalytic (GCLC) using HepaRG (AID 2283498)
How it was run: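 HepaRG, 48 h exposure, 8-pt half-log series from 100 uM, 0.5% DMSO vehicle; TaqMan qRT-PCR for GCLC mRNA, housekeeping-normalized; bidirectional curve fit vs DMSO baseline.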

[5] = read-out: growth arrest and DNA damage 45 (GADD45G), GADD45G (gene 10912); test: LTEA_HepaRG_GADD45G: Life Technologies and Expression Analysis (LTEA) Assay for growth arrest and DNA damage 45 (GADD45G) using HepaRG (AID 2283499)
How it was run: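 GADD45G transcript level by qRT-PCR (housekeeping-normalized: ACTB, GAPDH, POLR2A) after 48 h chemical treatment of a single HepaRG lot in serum-free induction medium; eight-point half-log series up to 100 uM in 0.5% DMSO, duplicates, up- or down-regulation scored.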

[6] = read-out: Glutamate-cysteine ligase regulatory (GCLM), GCLM (gene 2730); test: LTEA_HepaRG_GCLM: Life Technologies and Expression Analysis (LTEA) Assay for Glutamate-cysteine ligase regulatory (GCLM) using HepaRG (AID 2283500)
How it was run: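 In this multiplexed HepaRG gene-expression assay, GCLM mRNA change after 48 h treatment (8 concentrations, max 100 uM) was scored against DMSO by bidirectional curve fitting.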

[7] = read-out: Glutathione S-transferase M3 (GSTM3), GSTM3 (gene 2947); test: LTEA_HepaRG_GSTM3: Life Technologies and Expression Analysis (LTEA) Assay for Glutathione S-transferase M3 (GSTM3) using HepaRG (AID 2283501)
How it was run: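 GSTM3 transcript levels came from Fluidigm TaqMan qRT-PCR normalized to three housekeeping genes, fitted in both directions against DMSO. HepaRG cultures received chemicals for 48 h in serum-free induction medium (0.5% DMSO), 8 half-log concentrations up to 100 uM, duplicate.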

[8] = read-out: Heat shock 70 kDa protein 1 (HSPA1A), gene 3303; test: LTEA_HepaRG_HSPA1A: Life Technologies and Expression Analysis (LTEA) Assay for Heat shock 70 kDa protein 1 (HSPA1A) using HepaRG (AID 2283502)
How it was run: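 An oxidative-stress marker readout: HepaRG cells treated 48 h in duplicate with an eight-point series (highest 100 uM) had HSPA1A mRNA quantified by TaqMan qRT-PCR. Activity was fitted in both directions using 0.5% DMSO as baseline.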

[9] = read-out: Hypoxia-inducible factor 1-alpha (Homo sapiens) (UniProt Q16665); test: LTEA_HepaRG_HIF1A: Life Technologies and Expression Analysis (LTEA) Assay for Hypoxia-inducible factor 1 (HIF1A) Trancription factor using HepaRG (AID 2283503)
How it was run: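 Gain- or loss-of-signal HIF1A mRNA changes are fitted against a DMSO baseline. HepaRG cultures receive eight concentrations, highest 100 uM, for 48 h in serum-free induction medium with 0.5% DMSO.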

[10] = read-out: 3-Hydroxy-3-Methylglutaryl-CoA Synthase 2 (HMGCS2), HMGCS2 (gene 3158); test: LTEA_HepaRG_HMGCS2: Life Technologies and Expression Analysis (LTEA) Assay for 3-Hydroxy-3-Methylglutaryl-CoA Synthase 2 (HMGCS2) using HepaRG (AID 2283504)
How it was run: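 Readout is HMGCS2 transcript by qRT-PCR, housekeeping-normalised (ACTB/GAPDH/POLR2A) and fitted bidirectionally against 0.5% DMSO. Differentiated HepaRG cells received chemicals 48 h, duplicate wells, eight half-log concentrations topping at 100 uM.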

HGF (gene 3082) = test: LTEA_HepaRG_HGF: Life Technologies and Expression Analysis (LTEA) Assay for Hepatocyte Growth Facto (HGF) using HepaRG (AID 2283505)
How it was run: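 HGF transcript was quantified by TaqMan qRT-PCR against three housekeeping genes after 48 h treatment of HepaRG cells. Exposure ran in duplicate over eight half-log steps topping at 100 uM in 0.5% DMSO vehicle.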

[11] = read-out: Insulin Like Growth Factor 1 (IGF1), IGF1 (gene 3479); test: LTEA_HepaRG_IGF1: Life Technologies and Expression Analysis (LTEA) Assay for Insulin Like Growth Factor 1 (IGF1) using HepaRG (AID 2283506)
How it was run: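 Endpoint: IGF1 mRNA change by qRT-PCR, housekeeping-normalized, fitted bidirectionally relative to 0.5% DMSO vehicle. Human HepaRG cells were treated 48 h in serum-free induction medium, eight half-log concentrations topping at 100 uM.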

[12] = read-out: Intercellular Adhesion Molecule 1 (ICAM1), ICAM1 (gene 3383); test: LTEA_HepaRG_ICAM1: Life Technologies and Expression Analysis (LTEA) Assay for Intercellular Adhesion Molecule 1 (ICAM1) using HepaRG (AID 2283507)
How it was run: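 ICAM1 transcript levels measured by qRT-PCR, normalized to three housekeeping genes (ACTB, GAPDH, POLR2A), after 48 h chemical exposure of HepaRG cells. Duplicate eight-point half-log series from 100 uM in 0.5% DMSO; gain or loss fitted against vehicle.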

[13] = read-out: Insulin-like growth factor-binding protein 1 (IGFBP1), IGFBP1 (gene 3484); test: LTEA_HepaRG_IGFBP1: Life Technologies and Expression Analysis (LTEA) Assay for Insulin-like growth factor-binding protein 1 (IGFBP1) using HepaRG (AID 2283508)
How it was run: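 Read-out is qRT-PCR transcript level normalized to three housekeeping genes, fitted in both directions against 0.5% DMSO. Differentiated HepaRG cells received eight half-log concentrations (top 100 uM) in duplicate for 48 h in serum-free induction medium.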

[14] = read-out: Interleukin 6 (IL6), IL6 (gene 3569); test: LTEA_HepaRG_IL6: Life Technologies and Expression Analysis (LTEA) Assay for Interleukin 6 (IL6) using HepaRG (AID 2283509)
How it was run: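 qRT-PCR read-out of IL6 transcript, normalized to three housekeeping genes, after 48 h chemical exposure of HepaRG cells; 8-point half-log series, top 100 uM, 0.5% DMSO vehicle. Bidirectional curve fitting against DMSO baseline.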

[15] = read-out: Interleukin 6 Receptor (IL6R), IL6R (gene 3570); test: LTEA_HepaRG_IL6R: Life Technologies and Expression Analysis (LTEA) Assay for Interleukin 6 Receptor (IL6R) using HepaRG (AID 2283510)
How it was run: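 In this HepaRG screen, test chemicals act on cells for 48 h at up to 100 uM (eight half-log points, duplicate wells). IL6R expression is quantified by qRT-PCR after normalization to ACTB, GAPDH and POLR2A, with DMSO as baseline.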

[16] = read-out: Potassium channel subfamily K member 1 (KCNK1), KCNK1 (gene 3775); test: LTEA_HepaRG_KCNK1: Life Technologies and Expression Analysis (LTEA) Assay for Potassium channel subfamily K member 1 (KCNK1) using HepaRG (AID 2283511)
How it was run: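 HepaRG, 48 h exposure, 8-pt half-log series top 100 uM, 0.5% DMSO vehicle, duplicates. Readout: KCNK1 transcript by qRT-PCR (Fluidigm array), housekeeping-normalized; bidirectional curve fit relative to DMSO baseline.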

[17] = read-out: Keratin 19 (KRT19), KRT19 (gene 3880); test: LTEA_HepaRG_KRT19: Life Technologies and Expression Analysis (LTEA) Assay for Keratin 19 (KRT19) using HepaRG (AID 2283512)
How it was run: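 KRT19 transcript measured by TaqMan qRT-PCR, referenced to three housekeeping genes, after HepaRG cells received test chemicals for 48 h. Eight half-log concentrations, top 100 uM, 0.5% DMSO vehicle; increases and decreases both fitted.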

[18] = read-out: JUN Transcription Factor, JUN (gene 3725); test: LTEA_HepaRG_JUN: Life Technologies and Expression Analysis (LTEA) Assay for JUN Transcription Factor using HepaRG (AID 2283513)
How it was run: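 Gene-expression endpoint: JUN mRNA (qRT-PCR, normalized to three reference genes) in HepaRG cultures treated 48 h with chemicals, duplicate wells, 100 uM maximum with half-log dilutions; bidirectional fitting relative to 0.5% DMSO.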

[19] = read-out: Lipase C (LIPC), LIPC (gene 3990); test: LTEA_HepaRG_LIPC: Life Technologies and Expression Analysis (LTEA) Assay for Lipase C (LIPC) using HepaRG (AID 2283514)
How it was run: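 HepaRG, 48 h exposure, 8-pt half-log series from 100 uM in 0.5% DMSO, duplicates. Readout: LIPC mRNA by Fluidigm qRT-PCR, housekeeping-normalized (ACTB/GAPDH/POLR2A). Gain or loss fitted bidirectionally against DMSO baseline.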

Measured: AC50

Sequence of Hypoxia-inducible factor 1-alpha (Homo sapiens) (Q16665 whole entry, looked up): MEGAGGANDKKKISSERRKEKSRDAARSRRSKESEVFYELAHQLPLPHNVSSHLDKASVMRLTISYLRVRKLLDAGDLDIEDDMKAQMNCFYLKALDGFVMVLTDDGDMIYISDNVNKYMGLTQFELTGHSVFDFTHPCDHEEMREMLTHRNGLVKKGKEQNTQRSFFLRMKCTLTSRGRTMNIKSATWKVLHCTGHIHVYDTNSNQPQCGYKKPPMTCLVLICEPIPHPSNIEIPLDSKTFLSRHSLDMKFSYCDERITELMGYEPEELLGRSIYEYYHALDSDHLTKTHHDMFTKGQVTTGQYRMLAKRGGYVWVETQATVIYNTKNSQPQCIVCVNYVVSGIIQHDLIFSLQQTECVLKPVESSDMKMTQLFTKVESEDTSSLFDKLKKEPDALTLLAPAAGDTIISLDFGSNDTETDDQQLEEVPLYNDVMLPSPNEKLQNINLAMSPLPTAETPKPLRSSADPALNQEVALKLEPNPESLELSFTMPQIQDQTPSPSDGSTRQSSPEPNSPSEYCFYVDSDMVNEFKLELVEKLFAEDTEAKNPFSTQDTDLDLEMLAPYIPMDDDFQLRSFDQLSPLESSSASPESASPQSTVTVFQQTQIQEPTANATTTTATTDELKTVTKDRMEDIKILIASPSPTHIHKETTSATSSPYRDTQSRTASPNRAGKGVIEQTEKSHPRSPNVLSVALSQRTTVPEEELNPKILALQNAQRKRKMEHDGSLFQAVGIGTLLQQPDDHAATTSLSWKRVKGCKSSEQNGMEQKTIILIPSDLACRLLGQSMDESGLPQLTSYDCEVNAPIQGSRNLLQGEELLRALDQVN

COCC(C)OCC(C)OCC(C)O (stereo not given)
inactive: [1] | [2] | [3] | [4] | [5] | [6] | [7] | [8] | [9] | [10] | HGF (gene 3082) | [11] | [12] | [13] | [14] | [15] | [16] | [17] | [18] | [19]

NC(=O)c1nc(-c2cccc(-c3cc(F)ccc3OCC(F)(F)C(F)(F)F)c2)n[nH]1
active: [1] 9.78 µM | [9] 87.2 µM | [10] 50 µM | HGF (gene 3082) 77.2 µM | [11] 83.2 µM | [13] 78.1 µM | [14] 78.6 µM | [17] 12.1 µM | [18] 79 µM
inactive: [2] | [3] | [4] | [5] | [6] | [7] | [12] | [15] | [16] | [19]

CO[C@H]1/C=C/O[C@@]2(C)Oc3c(C)c(O)c4c(O)c(c(/C=N/N5CCN(C)CC5)c(O)c4c3C2=O)NC(=O)/C(C)=C\C=C\[C@H](C)[C@H](O)[C@@H](C)[C@@H](O)[C@@H](C)[C@H](OC(C)=O)[C@@H]1C
inactive: [1] | [4] | [5] | [6] | [7] | [8] | [10] | HGF (gene 3082) | [12] | [13] | [14] | [15] | [16] | [17] | [18] | [19]
active: [2] 1.62 µM | [3] 0.379 µM | [11] 4.12 µM

C[C@]12CC[C@@H]3c4ccc(O)cc4CC[C@H]3[C@@H]1CCC2=O
active: [8] 33.2 µM | [10] 72.7 µM | [11] 50 µM
inactive: [3] | [4] | [5] | [6] | [7] | [9] | HGF (gene 3082) | [12] | [13] | [14] | [15] | [16] | [17] | [18]

O=CCCCC=O
inactive: [1] | [2] | [3] | [4] | [5] | [7] | [8] | [9] | [10] | HGF (gene 3082) | [11] | [12] | [13] | [14] | [15] | [16] | [17] | [18] | [19]
active: [6] 0.236 µM

COc1cccc([C@H](O)C2CCN(CCc3ccc(F)cc3)CC2)c1OC
active: [5] 69.1 µM | [7] 72.9 µM | [13] 33.6 µM | [17] 15.3 µM
inactive: [1] | [2] | [3] | [4] | [6] | [8] | [9] | [10] | HGF (gene 3082) | [11] | [12] | [14] | [15] | [16] | [18] | [19]
